Source: PubChem BioAssay AID720550 (National Center for Advancing Translational Sciences (NCATS), 2013)
Inconclusive results are not listed. Where a call stands in place of a potency, no number is given. Activity calls are given as the source filed them. Calls follow the shape of the dose curve; as a rule, active = well fitted curve in the direction sought with a large enough effect; inconclusive = small, poorly fitted or top-dose-only effect, or another doubt; inactive = no such curve, though single readings can be large or run the other way.

Experiment: qHTS for Inhibitors of Bloom's syndrome helicase (BLM): Thiazole Orange DNA Binding Counterscreen for SAR.
Conditions: fluorescence; Potency: Thiazole orange DNA displacement; series mostly up to 57.1 µM
How it was run: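 Compounds pintool-added to 50 nM unlabeled DNA with 100 nM thiazole orange; fluorescence (ex 480/em 530 nm) read after 15 min at room temperature. Dye displacement flags nonspecific DNA binders; inactivity is the desired outcome.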

Q: With `N#Cc1ccc(NC(=O)Nc2nnc(-c3ccncc3)s2)c(Cl)c1` as the compound, how does the Potency read?
A: inactive

Q: Which Potency does the source give for `O=C(Nc1ccc(Cl)c(C(F)(F)F)c1)Nc1cccc(-c2ccncc2)n1` here?
A: inactive

Q: For `O=C(Nc1ccc(Cl)c(Cl)c1)Nc1nnc(NC2CCNCC2)s1`, which Potency is on record?
A: inactive

Q: For `CCOC(=O)c1cccc(NC(=O)Nc2nnc(-c3ccncc3)s2)c1`, which Potency is on record?
A: inactive

Q: With `O=c1c(Nc2ccc(Cl)c(Cl)c2)c(Nc2nnc(-c3ccncc3)s2)c1=O` as the compound, how does the Potency read?
A: 4.57 µM (active)

Q: For `O=C(Nc1ccc2c(c1)OCO2)Nc1nnc(-c2ccncc2)s1`, which Potency is on record?
A: inactive

Q: Which Potency does the source give for `N/C(=N\c1nnc(-c2ccncc2)s1)Nc1ccc(F)c(C(F)(F)F)c1` here?
A: inactive

Q: For `Cc1cc(NC(=O)Nc2cccc(-c3ccncc3)n2)ccc1F`, which Potency is on record?
A: inactive

Q: For `O=C(Nc1ccc2ccccc2c1)Nc1nnc(-c2ccc(Cl)cc2Cl)s1`, which Potency is on record?
A: inactive

Q: With `O=C(Nc1ccc(Cl)cc1)Nc1nnc(-c2ccncc2)s1` as the compound, how does the Potency read?
A: inactive

Q: With `O=C(Nc1ccc(Cl)c([N+](=O)[O-])c1)Nc1cccc(-c2ccncc2)n1` as the compound, how does the Potency read?
A: inactive

Q: Which Potency does the source give for `O=C(Nc1ccc2ccccc2c1)Nc1nnc(-c2ccccn2)s1` here?
A: inactive

Q: With `O=C(Nc1ccc(F)c(C(F)(F)F)c1)Nc1cccc(-c2ccncc2)n1` as the compound, how does the Potency read?
A: inactive

Q: With `O=C(Nc1nnc(-c2ccncc2)s1)NC12CC3CC(CC(C3)C1)C2` as the compound, how does the Potency read?
A: inactive

Q: With `O=C(Nc1ccc(-c2nc3ccccc3[nH]2)cc1)Nc1ccc2occc2c1` as the compound, how does the Potency read?
A: inactive

Q: Which Potency does the source give for `O=C(Nc1ccc(F)c(C(F)(F)F)c1)Nc1nnc(-c2ccncc2)o1` here?
A: inactive

Q: Which Potency does the source give for `O=C(Nc1ccc2ccccc2c1)Nc1nnc(-c2cccnc2)s1` here?
A: inactive

Q: Which Potency does the source give for `O=C(Nc1ccc(Cl)c(C(F)(F)F)c1)Nc1nnc(-c2ccncc2)s1` here?
A: inactive

Q: For `O=C(Nc1ccc2ccccc2c1)Nc1nnc(-c2ccncc2)o1`, which Potency is on record?
A: inactive

Q: Which Potency does the source give for `O=C(Nc1ccc(F)nc1)Nc1nnc(-c2ccncc2)s1` here?
A: inactive
